Screening results from PubChem BioAssay.
Shown are actives, neighbours in structure and some others; about 2.7% of the full set was active somewhere.
a7 integrin act: integrin-mediated muscular dystrophy alleviation activation. Potency, µM (series often up to 38.3 µM), actives largely listed as activators. alpha7betagal myoblasts, beta-gal FDG fluorescence, 48 h. 350,000 compounds, 0.064% hits; note: nearly all actives have a fitted effect of over 60% in size
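Alpha7betagal+/- myoblasts (passage 13) were plated 16-24 hr, then exposed to compounds (1:260 dilution of DMSO stock) for 48 hours at 37C. After MPER lysis, β-galactosidase reporter activity was read as FDG fluorescence (ex 480/em 540) after 30 minutes.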
GLP1R cytotox: cytotoxic in the GLP-1 receptor inverse agonist counter-screen. HEK293 cAMP-luciferase reporter cells, luminescence, 24 h. Potency, µM (series often up to 38.3 µM), hits mostly inhibitors. 410,000 compounds, 0.13% hits. AID 624418;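 note: loss of luciferase light is scored as toxicity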
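Quantitative HTS format, 1536 wells, 200 cells/uL seeded. Compounds: 23 nL, 24 h, 37 °C. Detection: luciferase reagent, luminescence at 12 min RT; decreased signal taken as cytotoxic.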
GLP1R inv ag: GLP-1 receptor (human) inverse agonism | P43220 | HEK293 GLP-1R CRE-luciferase, luminescence, 24 h; GLP-1R form is constitutively active | Potency, µM (series often up to 38.3 µM), most hits filed as inhibitors | 410,000 compounds, 1.6% hits | AID 624417; note: nearly all actives have a fitted effect of over 55% in size
Target sequence (P43220 whole entry, looked up): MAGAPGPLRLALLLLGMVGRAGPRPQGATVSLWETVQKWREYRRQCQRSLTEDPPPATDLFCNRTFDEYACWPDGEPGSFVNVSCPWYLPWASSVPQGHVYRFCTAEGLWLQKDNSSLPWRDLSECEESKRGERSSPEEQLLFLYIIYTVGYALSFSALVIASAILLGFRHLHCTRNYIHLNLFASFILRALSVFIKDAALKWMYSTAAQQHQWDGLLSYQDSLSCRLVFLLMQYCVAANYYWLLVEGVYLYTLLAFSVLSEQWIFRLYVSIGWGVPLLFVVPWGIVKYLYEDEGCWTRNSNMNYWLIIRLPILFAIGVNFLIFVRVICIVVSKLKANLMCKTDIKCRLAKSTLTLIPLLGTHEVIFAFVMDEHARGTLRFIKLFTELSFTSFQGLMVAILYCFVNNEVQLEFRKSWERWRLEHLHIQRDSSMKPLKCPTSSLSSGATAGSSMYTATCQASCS
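Luminescence readout: a drop in cAMP-driven luciferase signal flags inverse agonism at a constitutively active GLP-1R stably expressed in HEK293. Compound exposure lasted 24 hr at 37 deg C, 5% CO2.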
GLP1R ag: agonists of human GLP-1 receptor. HEK293 GLP-1R CRE-luciferase, luminescence, 4-6 h; cells express a hypersensitive GLP-1R form. P43220. Potency, µM (top dose mostly 45.6 µM), usual class: activators. 380,000 compounds, 0.007% hits. AID 624172
BRCA1 expr act: increases BRCA1 expression | MCF7-BRCA1-FFLuc reporter, luminescence, 48 h; response scale: scaled: vehicle 0%, 10 µM genistein 100% | Potency, µM (series often up to 46.1 µM), most hits filed as activators | 380,000 compounds, 1.1% hits | AID 624202; note: nearly all actives have a fitted effect of over 80% in size
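MCF7 cells carrying a BRCA1-firefly luciferase reporter (2000 cells/well, phenol-red free MEM) were attached for 2 h at 37 °C, then given compounds for 48 h. Luminescence was read 15 min after luciferase reagent; activity normalized to genistein (10 microM) and DMSO.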
Large screens that a line does not name were inactive. Calls come from the whole dose curve; as a rule, active = well fitted curve in the direction sought with a large enough effect; inconclusive = small, poorly fitted or top-dose-only effect, or another doubt; inactive = no such curve, though single readings can be large; an effect the other way counts as inactive or inconclusive.

COc1ccc(C)cc1NC(=O)C(=O)NCCc1csc(-c2ccc(C)cc2)n1	none (no result: a7 integrin act, GLP1R ag, BRCA1 expr act)
O=C1C[C@H]2[C@H](CO)[C@@H](OC(=O)c3ccc(-c4ccccc4)cc3)C[C@H]2O1	a7 integrin act inconclusive, GLP1R inv ag inconclusive, BRCA1 expr act 13µM
CCCc1cc(C(=O)N/N=C/c2cccn2C)cs1	GLP1R inv ag inconclusive, BRCA1 expr act 7.9µM
CCOCCn1cnc2sc(C(=O)Nc3ccccc3C(=O)OC)c(C)c2c1=O	none (no result: a7 integrin act, GLP1R ag, BRCA1 expr act)
Cc1ccc(-c2nc3ccccn3c2Nc2ccccc2C)o1	none (no result: a7 integrin act, GLP1R cytotox, GLP1R inv ag, GLP1R ag)
O=C(Nc1cccc(C(F)(F)F)c1)c1cc(S(=O)(=O)N2CCCC2)c[nH]1	none (no result: a7 integrin act)
O=C(Cc1ccc(F)cc1)NC1CC(=O)N(c2ccccc2)C1 (stereo not given)	none (no result: a7 integrin act, GLP1R ag, BRCA1 expr act)
CCOc1c(C)cnc2c1c(=O)n(Cc1cccc(Cl)c1)c(=O)n2C	GLP1R inv ag 10µM
COc1ccc(-c2nc3c(C#N)c[nH]n3c2NC2CCCC2)cc1	none (no result: a7 integrin act, GLP1R ag, BRCA1 expr act)
Cc1ccn2cc(-c3cnoc3C)nc2c1	BRCA1 expr act 10µM
CN(C)CC/C=C1\c2ccccc2Sc2cc(F)c(Cl)cc21	GLP1R cytotox inconclusive, GLP1R inv ag 7.9µM
CCSc1ncc(Cl)c(C(=O)N(Cc2ccccc2)c2ccc(OC)cc2)n1	GLP1R inv ag 5.6µM (no result: a7 integrin act, GLP1R ag, BRCA1 expr act)
CC(C)c1ccccc1NC(=O)c1cccc(NC(=O)c2ccccc2)c1	GLP1R inv ag 10µM
Cc1ccccc1C(=O)OCC(=O)Nc1cccc(S(=O)(=O)N2CCCCC2)c1	GLP1R inv ag inconclusive
Cc1cccc(C)c1OCC(O)CN1CCc2ccccc2C1 (stereo not given)	GLP1R inv ag 10µM
CCOc1ccccc1NC(=O)CN1C(=O)CC(c2ccc(OC)c(OC)c2)Sc2ccccc21 (stereo not given)	none (no result: a7 integrin act)
COc1cc(SC)ccc1C(=O)Nc1ccc(Br)cn1	GLP1R inv ag inconclusive, BRCA1 expr act inconclusive
CC1=C(c2ccc(C(C)C)cc2)S(=O)(=O)NC1=NCCCN1CCN(c2ccccc2F)CC1	GLP1R inv ag inconclusive (no result: a7 integrin act, GLP1R ag, BRCA1 expr act)
COC(=O)c1ccc(NC(=S)NC2CC(C)(C)NC(C)(C)C2)cc1	GLP1R inv ag 8.9µM
COc1cc(NC(=O)Cn2c(-c3ccccc3)cc(C(C)=O)c2C)cc(OC)c1	none (no result: a7 integrin act, GLP1R ag, BRCA1 expr act)
O=C1CCCCC1C(O)(C(=O)c1ccccc1)c1ccccc1 (stereo not given)	GLP1R inv ag 10µM
O=[N+]([O-])c1ccc(-[n+]2ccc3ccccc3c2)c([N+](=O)[O-])c1	GLP1R cytotox 13µM, GLP1R inv ag inconclusive
CCOC(=O)CC(=O)CSc1nc2cc(C)ccc2cc1C	GLP1R inv ag 10µM
O=C(O)c1ccccc1-c1ccccc1C(=O)NNc1ccccc1	GLP1R inv ag 2.2µM
C/C(=N/OCc1ccc(Br)cc1)c1ccccn1	GLP1R inv ag inconclusive, BRCA1 expr act 3.55µM
O=c1oc(-c2cccs2)nc2sc3c(c12)CCCCC3	BRCA1 expr act 10µM
Cc1ccc(CONC(=O)c2cccc(C)c2)cc1	BRCA1 expr act 8.9µM
COc1ccc(/C=C2\CN(Cc3ccccc3)C/C(=C\c3ccc(OC)c(O)c3)C2=O)cc1O	GLP1R cytotox inconclusive, GLP1R inv ag 8.9µM
O=C1c2ccccc2NC2(CCCCC2)N1c1ccc(O)cc1	BRCA1 expr act 11µM
C=CCn1c(COc2ccccc2)nnc1SC(C)C(=O)N/N=C/c1cc(Cl)ccc1O (stereo not given)	GLP1R inv ag 8.91µM
Cc1ccc(-c2ccc(/C=C3\SC(N4CCOCC4)=NC3=O)o2)cc1	GLP1R inv ag 4.47µM
Cc1ccc(N=C2NC(=O)/C(=C/c3cccn3C)S2)cc1	GLP1R cytotox inconclusive, BRCA1 expr act 3.5µM
CN(C)c1ccc(/C=C/c2cnnc3ccccc23)cc1	none (no result: a7 integrin act, GLP1R cytotox, GLP1R inv ag, GLP1R ag)
N/C(=N\OC(=O)COc1cc(Cl)c(Cl)cc1Cl)c1ccncc1	a7 integrin act 11µM, BRCA1 expr act inconclusive
CN(C)S(=O)(=O)c1cccc(NC(=S)NC2CCCCC2)c1	GLP1R inv ag 11µM
Cc1ccc(NC(=O)CSCc2cnn(-c3ccccc3)c2-n2cccc2)c(C)c1	GLP1R inv ag inconclusive (no result: a7 integrin act, GLP1R ag, BRCA1 expr act)
CCCC1=Nc2cc(C(=O)NC3CCCC3)ccc2Sc2ccc(C)cc21	GLP1R inv ag inconclusive (no result: a7 integrin act, GLP1R ag, BRCA1 expr act)
COc1cccc(-n2cc(C(=O)Nc3ccccc3C(N)=O)c3ccccc3c2=O)c1	none (no result: a7 integrin act, GLP1R ag, BRCA1 expr act)
CCOC(=S)SCC(=O)Nc1nc(-c2ccc(Br)cc2)cs1	GLP1R cytotox 5.01µM
Cc1ccc(NC(=O)COC(=O)c2csc3c2CCC(C)C3)cc1S(=O)(=O)N1CCCCC1 (stereo not given)	none
Cc1cc(C)c(NC(=S)NC(NC(=O)c2ccccc2)C(Cl)(Cl)Cl)c(C)c1 (stereo not given)	GLP1R inv ag inconclusive
CC(C)(C)c1ccc(/C=N/NC(=O)C2CCCC2)cc1	GLP1R inv ag inconclusive, BRCA1 expr act 5.6µM
COc1ccc(C(=O)C2CCCN(S(=O)(=O)c3ccc(C(C)=O)cc3)C2)c(C)c1 (stereo not given)	GLP1R inv ag inconclusive
Ic1ccc(/C=C2\C=Cc3ccccc32)cc1	none (no result: a7 integrin act, GLP1R cytotox, GLP1R inv ag, GLP1R ag)
CCc1nn(CC(=O)N2CCN(c3cccc(C)c3C)CC2)c(=O)c2cc3occc3n12	none (no result: a7 integrin act, GLP1R ag)
CCOc1ccc(N(C)S(=O)(=O)c2ccc(C)c(C(=O)NCCc3ccc(OC)cc3)c2)cc1	GLP1R inv ag 10µM
C=CCc1ccccc1OCCSc1nc(-c2ccccc2F)nc2cc(=O)[nH]n12	none (no result: a7 integrin act, GLP1R ag)
CC(=O)Nc1cc(C(C)C)c(O)c(C(C)C)c1	none
C/C(N)=C(/C#N)C(=O)COC(=O)c1cc(C)n(-c2ccc(F)cc2)c1C	GLP1R inv ag inconclusive, BRCA1 expr act 8.9µM
COc1ccc(NC(=O)N(C)[C@H]2C[C@H]3c4[nH]c5ccc(-c6ccc7c(c6)OCO7)cc5c4CCN3C[C@H]2[C@H](C)O)cc1	GLP1R cytotox inconclusive, GLP1R inv ag inconclusive
O=C1c2ccccc2C(=O)N1CCCc1nc(-c2ccncc2)no1	none
Cc1nc(N)nc(N)c1CCCc1ccc(Cl)c(Cl)c1	GLP1R inv ag 7.1µM
O=C(Nc1ccccc1)c1nc[nH]c1C(=O)O	none (no result: a7 integrin act, GLP1R ag, BRCA1 expr act)
CCOC(=O)c1ccc(N/C=C/C(=O)c2ccccc2)cc1	BRCA1 expr act 13µM
Cc1ccc(NCc2nc3ccccc3n2C)cc1	GLP1R inv ag inconclusive
CCN1CCN(c2nc(-c3ccccn3)nc3ccccc23)CC1	GLP1R cytotox inconclusive, GLP1R inv ag inconclusive
Nc1nc(-c2ccccc2Cl)cs1	BRCA1 expr act 10µM
COc1ccc(C=Cc2ccc3ccccc3n2)c(OC)c1	GLP1R inv ag 4.5µM
CN1CCCC(CC2Oc3ccccc3Sc3ccccc32)C1 (stereo not given)	GLP1R cytotox inconclusive, GLP1R inv ag 5.6µM
CC(C)c1nnc(NC(=O)c2ccc3c(c2)OCO3)s1	GLP1R inv ag 1.1µM
O=C(Nc1cc(-c2ccccc2)nn1C1CCCCC1)c1ccc(Cl)cc1	GLP1R inv ag 10µM
O=C1c2ccccc2CCCC12N=NCC2c1cccc2ccccc12 (stereo not given)	GLP1R inv ag 7.1µM
O=c1c2ccccc2nnn1-c1ccc(Br)cc1	BRCA1 expr act 4.5µM
COc1ccc(OCc2cc(C(=O)N(C)Cc3nnc(C)o3)no2)c(Cl)c1	BRCA1 expr act 7.1µM
O=C(CSc1ncccc1C(=O)O)c1ccc2ccccc2c1	GLP1R inv ag inconclusive
